From ChEMBL document CHEMBL1157539, “Thousands of chemical starting points for antimalarial lead identification” (Nature, 2010)

How the values were obtained:
Format in all cases: functional
Plasmodium falciparum [1] = assay: GSK_TCMDC: Inhibition of Plasmodium falciparum 3D7 in whole red blood cells, using parasite LDH activity as an index of growth. Test compounds present at 2uM
Plasmodium falciparum [2] = assay: GSK_TCMDC: Inhibition of Plasmodium falciparum Dd2 in whole red blood cells, using parasite LDH activity as an index of growth. Test compounds present at 2uM
HepG2 = assay: GSK_TCMDC: Percent inhibition of human HepG2 cell line. Test compounds present at 10uM.

Cc1[nH]c(C)c(-c2ccc(Oc3ccc(F)cc3)cc2)c(=O)c1Cl
Inhibition (Plasmodium falciparum [1]): 99%
Inhibition (Plasmodium falciparum [2]): 98%
Inhibition (HepG2): 14%

O=C(NC1CCCc2ccccc21)C1CCCN(C(=O)c2ccc(O)c(-c3ccc(Cl)c(Cl)c3)c2)C1 (configuration not stated)
Inhibition (Plasmodium falciparum [1]): 88%
Inhibition (Plasmodium falciparum [2]): 54%
Inhibition (HepG2): 0%

Cc1cccc2nc(-c3ccc(-c4ccc(CN5CCCC5CN)cc4)cc3)[nH]c12.O=C(O)C(F)(F)F (configuration not stated)
Inhibition (Plasmodium falciparum [1]): 99%
Inhibition (Plasmodium falciparum [2]): 65%
Inhibition (HepG2): 28%

c1ccc(-c2nc(NC3CCCCC3)cc(C3CC3)n2)nc1
Inhibition (Plasmodium falciparum [1]): 97%
Inhibition (Plasmodium falciparum [2]): 76%
Inhibition (HepG2): 35%

CC(C)c1ccc(NS(=O)(=O)c2cccc(C(=O)NC3CCN(CC4CCCCC4)CC3)c2)cc1.O=C(O)C(F)(F)F
Inhibition (Plasmodium falciparum [1]): 93%
Inhibition (Plasmodium falciparum [2]): 69%
Inhibition (HepG2): 71%

O=C(Nc1ccc(-c2nc3ccccc3[nH]2)cc1)C1CCN(Cc2ccc(F)cc2)CC1
Inhibition (Plasmodium falciparum [1]): 100%
Inhibition (Plasmodium falciparum [2]): 91%
Inhibition (HepG2): 13%

Cc1nc(C)c(-c2ccc(Oc3ccc(Cl)cc3Cl)cc2)c(O)c1Br
Inhibition (Plasmodium falciparum [1]): 98%
Inhibition (Plasmodium falciparum [2]): 94%
Inhibition (HepG2): 3%

COc1ccc2cc(C(c3nnnn3CC3CCCO3)N3CCc4ccccc43)c(=O)[nH]c2c1 (configuration not stated)
Inhibition (Plasmodium falciparum [1]): 94%
Inhibition (Plasmodium falciparum [2]): 3%
Inhibition (HepG2): 0%

CS(=O)(=O)Nc1cccc(-c2cnc3[nH]cc(-c4cccc(CN)c4)c3c2)c1
Inhibition (Plasmodium falciparum [1]): 96%
Inhibition (Plasmodium falciparum [2]): 82%
Inhibition (HepG2): 25%
